Reference: PubChem BioAssay (NCATS)
Records with an inconclusive call do not appear. A call without a number means that no potency is given here. Values without a mark were called inactive. Activity calls are given as the source filed them. Calls come from the whole dose curve; as a rule, active = well fitted inhibition curve with a large enough effect; inconclusive = small, poorly fitted or top-dose-only effect; inactive = flat fitted curve, though single readings scatter.

Experiment: qHTS to identify inhibitors of the type 1 interferon - major histocompatibility complex class I in skeletal muscle: primary screen against the NCATS Pharmaceutical Collection (AID 1347407)
Details: human skeletal muscle cells, IFN-b-induced MHC-I HiBiT luminescence, 24 h; series mostly up to 45.9 µM
From the text: Assay Submitter (PI): Travis B. Kinder Ph.D. & James Inglese Ph.D.
Assay Development and Screening Technology Laboratory (ADST)
National Center for Advancing Translational Sciences (NCATS), Rockville, MD
National Institute of Health (NIH), Bethesda, Maryland
Idiopathic inflammatory myopathies, collectively referred to as myositis, are a group of rare autoimmune diseases characterized by skeletal muscle inflammation, weakness, and usually accompanied by systemic pathologies of the skin, lungs, or vasculature. Current immunosuppressive therapies and glucocorticoids are often not curative and are accompanied by harsh side effects, especially in children with juvenile myositis. We initiated a drug repurposing and development program to identify more targeted, less toxic therapeutics to treat myositis. Although its cause is not known, muscle from a subset of patients have an abundance of the inflammatory type 1 interferon (IFN) and a down-stream product major histocompatibility complex class I (MHC class I), which are both thought to contribute to damage and weakness. We conducted quantitative high throughput screening on 6,576 compounds (4,679 unique) through a series of cell-based assays to identify those that inhibit the IFN-stimulated expression of MHC class I in muscle precursor cells (myoblasts). The compound identification and evaluation strategy utilized a primary screen with reporter-tagged MHC class I in genome-engineered myoblasts, ATP content counter screen for viability, HLA-ABC immunofluorescence secondary screen, and HLA-B RT-qPCR tertiary screen.
The primary screen utilized CRISPR/Cas9 genome-engineering of immortalized human myoblasts, C25cl48, where a pro-luminescent reporter HiBit was fused to the C-terminus of endogenous MHC class I allele HLA-B*08:01 (HLA-B HiBit myoblasts). HiBit is an 11 amino acid fragment of NanoLuc luminescent reporter (Promega Corporation), and when complexed to the larger LgBit fragment, the reconstituted enzyme produces light in the presence of furimazine substrate (Schwinn et al., 2018). Briefly, HLA-B HiBit myoblasts were plated into 1536-well plates, treated with 4.0 ng/ml human IFN-beta and 2,816 compounds from the NCATS Pharmaceutical Collection (NPC) that contains all drugs approved in the US, EU, and Japan (Huang et al., 2011) in an 8-point, 1:5 titration with a high final concentration of 46 uM. After 24 hrs of treatment, cells were assayed by Nano-Glo HiBiT Lytic Detection System (Promega) and luminescence measured by a ViewLux 1430 Ultra HTS (Perkin Elmer).
Huang R, Southall N, Wang Y, Yasgar A, Shinn P, Jadhav A, Nguyen D-T, Austin CP. 2011. The NCGC pharmaceutical collection: a comprehensive resource of clinically approved drugs enabling repurposing and chemical genomics. Sci Transl Med 3:80ps16. doi:10.1126/scitranslmed.3001862
Schwinn MK, Machleidt T, Zimmerman K, Eggers CT, Dixon AS, Hurst R, Hall MP, Encell LP, Binkowski BF, Wood K V. 2018. CRISPR-Mediated Tagging of Endogenous Proteins with a Luminescent Peptide. ACS Chem Biol 13:467-474. doi:10.1021/acschembio.7b00549
PROTOCOL TABLE (as described by Inglese et al., 2007)
SEQUENCE No. (e.g., 1, 2, 3, etc.); […] (e.g., Cells, Incubation, Reagent, etc.); VALUE; DESCRIPTION
1a; Cells; 5 uL; Use a Multidrop Combi (Thermo Scientific) to seed 350 cells/well into nine Greiner 1536 well white/solid bottom, high base, TC plates in 5 ul/well of iHSKM growth medium (GM) without dexamethasone into columns 1+2. Add metal lids with gas-exchange holes
1b; Cells; 5 uL; Use a Multidrop Combi (Thermo Scientific) to seed 350 cells/well into nine Greiner 1536 well white/solid bottom, high base, TC plates in 5 ul/well of iHSKM GM without dexamethasone + 4 ng/ml IFN-b into columns 3 - 48. Add metal lids with gas-exchange holes
2; Incubate; 1 hr; Incubate at 37 C, 5% CO2, 95% RH
[…]

| SMILES | Potency | activity change, negative = inhibition |
| --- | --- | --- |
| Nc1nc2c(ncn2CCC(CO)CO)c(=O)[nH]1 | inactive | – |
| CCCOC(=O)c1ccccc1 | inactive | – |
| CCCCCCCCCCCCOS(=O)(=O)O | inactive | – |
| C#CCN(C)Cc1ccccc1 | inactive | – |
| CCn1cc(C(=O)O)c(=O)c2cnc(N3CCNCC3)nc21 | inactive | – |
| O=c1cc(CO)occ1O | inactive | – |
| Nc1ccc(S(=O)(=O)Nc2ccc(Cl)nn2)cc1 | inactive | – |
| COc1ccc2[nH]c(S(=O)Cc3ncc(C)c(OC)c3C)nc2n1 (stereo not given) | inactive | – |
| CC(C)(C)C(=O)NCCCC(=O)O | inactive | – |
| O=C(CCCN1CCN(c2ccccn2)CC1)c1ccc(F)cc1 | inactive | – |
| CCOC(=O)[C@H](CCc1ccccc1)N[C@@H](C)C(=O)N1C(=O)N(C)C[C@H]1C(=O)O | inactive | – |
| Cc1c(Cl)cccc1Nc1ccccc1C(=O)O | inactive | – |
| [O-][n+]1cccc(CO)c1 | inactive | – |
| CC(O)CN(CCN(CC(C)O)CC(C)O)CC(C)O (stereo not given) | inactive | – |
| CC1=C(/C=C/C(C)=C/C=C/C(C)=C/C(=O)O)C(C)(C)CCC1 | inactive | – |
| CC(COc1ccccc1)NC(C)C(O)c1ccc(O)cc1 (stereo not given) | inactive | – |
| Cc1cc(CC(=O)O)n(C)c1C(=O)c1ccc(Cl)cc1 | inactive | – |
| O=c1[nH]cnc2c1ncn2[C@@H]1O[C@H](CO)[C@@H](O)[C@H]1O | inactive | – |
| CN1[C@@H]2CC[C@H]1CC(OC(=O)C(O)c1ccccc1)C2 (stereo not given in full) | inactive | – |
| CO/N=C(\C(=O)N[C@@H]1C(=O)N2C(C(=O)O)=C(CSc3nc(=O)c(O)nn3C)CS[C@H]12)c1csc(N)n1 | inactive | – |

| SMILES | Potency | activity change, negative = inhibition |
| --- | --- | --- |
| CN1CCC[C@@H]1Cc1c[nH]c2ccc(CCS(=O)(=O)c3ccccc3)cc12 | inactive | – |
| CCCCC(CC)COC(=O)c1ccccc1O (stereo not given) | inactive | – |
| O=C(O)CC(O)C(=O)O (stereo not given) | inactive | – |
| NC(N)=NCCC[C@H](N)C(=O)O | – | -4.76% [at 3.83 µM] |
| CC(=O)NC(Cc1ccccc1)C(=O)O (stereo not given) | inactive | – |
| Nc1cc(=O)[nH]c(N)n1 | inactive | – |
| CC(C(O)c1ccc(O)cc1)N1CCC(Cc2ccccc2)CC1 (stereo not given) | inactive | – |
| CC(C)(C(=O)O)c1ccc(C(O)CCCN2CCC(C(O)(c3ccccc3)c3ccccc3)CC2)cc1 (stereo not given) | inactive | – |
| CCOC(CN1CCN(CC(C)C(=O)c2ccccc2)CC1)c1ccccc1 (stereo not given) | inactive | – |
| CC1(C)S[C@@H]2[C@H](NC(=O)Cc3ccccc3)C(=O)N2[C@H]1C(=O)O (tested in a mixture with another compound) | inactive | – |
| N[C@@H](CSSC[C@H](N)C(=O)O)C(=O)O | – | 0.957% [at 0.727 µM] |
| CN(C)CCOC(C)(c1ccccc1)c1ccccn1 (stereo not given) | inactive | – |
| C/C(=C(\CCOP(=O)(O)O)SC(=O)c1ccccc1)N(C=O)Cc1cnc(C)nc1N | – | -12.9% [at 3.83 µM] |
| C[C@](N)(Cc1ccc(O)cc1)C(=O)O | – | -0.196% [at 3.83 µM] |
| [Cl][In]([Cl])[Cl] | inactive | – |
| CCCCN1CCCC[C@H]1C(=O)Nc1c(C)cccc1C | inactive | – |
| C[C@H]1O[C@H](O[C@H]2[C@H](O)[C@@H](O)[C@@H](O[C@H]3[C@H](O)[C@@H](O)[C@H](O)O[C@@H]3CO)O[C@@H]2CO)[C@H](O)[C@@H](O)[C@@H]1N[C@H]1C=C(CO)[C@@H](O)[C@H](O)[C@H]1O | inactive | – |
| COC(=O)C1=C(C)NC(C)=C(C(=O)OC)C1c1ccccc1[N+](=O)[O-] | inactive | – |
| O=C1NC(=O)[C@@]2(CCOc3ccc(F)cc32)N1 | inactive | – |
| CN(C)CCCN1c2ccccc2Sc2ccc(Cl)cc21 | inactive | – |
